The values below come from PubChem BioAssay AID463173 (ICCB-Longwood Screening Facility, Harvard Medical School, 2010).

SMILES strings stand for the structures. The campaign covered roughly 52,000 compounds. About 1,700 (3.3%) were called active. The full list was thinned out, with actives kept by preference. Values without a mark were called inactive. No stated cut-off is given here; in the data, active means survival mostly below about 52% (no sharp cut-off); inactive means mostly above about 56%.

For this assay, the system named is Wild type. Nature of the assay: growth inhibition of S. aureus wild type versus tarO mutant, primary screen, teichoic acid synthesis inhibitors, RN4220, OD600 (AID 463173). Particulars: S. aureus RN4220 wild type/DeltatarO growth, OD600, 18 h, hits give low values, screened at 18.75 µg/mL (by protocol).
Consider `CC(C)c1ccc(Nc2c(-c3ccccc3O)nc3cnccn23)cc1`, for which the survival is 61%.

For the compound `Cc1ccc(CN2C(=O)c3ccccc3CC2(C)C(=O)NC2CCCCC2)cc1` (stereo not given), the survival is 84%.

As for `O=C(Nc1ccc(Cl)c(-c2nc3ccccc3o2)c1)c1cccc2c(Cl)cccc12`, the survival is 67%.

Take `CCc1nn2c(-c3ccco3)ccnc2c1-c1ccc(F)cc1`: the survival is 71%.

As for `CCc1cccc(NC(=O)C(Cc2ccccc2)n2cccc2)c1` (stereo not given), the survival was 12% (active).

Consider `CCCCn1c(CCCN2C(=O)c3ccccc3C2=O)nc2ccccc2c1=O`, for which the survival was 104%.

On to `CC(C)OCCCn1c(SCc2ccccc2C#N)nc2c(sc3ccccc32)c1=O`, for which the survival was 76%.

In the case of `O=S(=O)(c1ccc(-c2csc(=Nc3ccc(OC(F)(F)Cl)cc3)n2CCCO)cc1)N1CCCC1`, the survival was 132%.

With `CCOC(=O)C(CC)n1nc(C)n2c(cc3occc32)c1=O` (stereo not given), the survival is 120%.

Consider `Cc1ccccc1CN1C(=O)C(O)(c2c[nH]c3ccccc23)c2cc(Cl)ccc21` (stereo not given), for which the survival was -11% (active).

Regarding `COc1ccc(OCc2nnc(-c3ccccc3)o2)cc1`, the survival was 106%.

In the case of `CCC(=O)N1CCc2cc(S(=O)(=O)N(C)c3cccc(C)c3)ccc21`, the survival is 86%.

In the case of `COCCn1c(SCC(=O)c2c[nH]c3ccccc23)nc2cc(C(=O)NC(C)C)ccc2c1=O`, the survival was 14% (active).

As for `O=C1OC(c2ccccc2)=N/C1=C1\OC(=O)c2ccccc21`, the survival is 104%.

In the case of `Cc1cc[n+](CC(=O)N2CCCCC2)cc1`, the survival is 116%.

Take `COc1ccc(-c2cc(C(=O)N3CCN(c4ccccc4)CC3)no2)cc1`: the survival is 16% (active).

`CC1CCN(C(=O)C(C)Sc2nc(-c3ccccc3)cc(C(F)(F)F)n2)CC1` (stereo not given): the survival was -7% (active).

As for `CC(C)Sc1ncc(Cl)c(C(=O)Nc2nc3ccc(S(C)(=O)=O)cc3s2)n1`, the survival is 112%.

With `Cc1ccc2nc(N3CCN(c4cccc(Cl)c4)CC3)c(-n3nc(C)cc3C)nc2c1`, the survival was 3% (active).

Regarding `Cc1ccc(NC(=O)Cn2c(=O)n(CCC(C)C)c(=O)c3cccnc32)cc1C`, the survival is 90%.

With `COc1cc(Cl)c(C)cc1NC(=O)CC(c1ccc(F)cc1)N1Cc2ccccc2C1=O` (stereo not given), the survival was -2% (active).

Take `COc1ccc(NC(=O)C(CC(C)C)NC(=O)C2CCCCC2)c(OC)c1` (stereo not given): the survival was 63%.

Turning to `COc1ccc(-c2nc(CCNC(=O)Cc3ccc(F)cc3)cs2)cc1`, the survival was 134%.

`O=C(Nc1ccccc1)N1CCN(C(=O)c2nsc3ccccc23)CC1`: the survival was 85%.

Consider `Cc1ccc(Cn2nnc3sc4c(c3c2=O)CCC(C)C4)cc1` (stereo not given), for which the survival was 60%.

As for `N#Cc1ccccc1NC(=O)C(=O)NCCc1csc2nc(-c3cccc(F)c3)nn12`, the survival is 81%.

Turning to `Cc1ccc(OC(=O)c2cc(-c3ccc4c(c3)OCCO4)on2)cc1C`, the survival was -7% (active).

Regarding `CCCCS(=O)(=O)c1oc(-c2ccc(F)cc2)nc1S(=O)(=O)c1ccc(C)cc1`, the survival was 33%.

Take `COc1ccc(CCNc2nc3c(-c4cccc(C(F)(F)F)c4)nnn3c3ccccc23)cc1OC`: the survival is 83%.

`Cc1ccc(Cl)cc1-n1c(=O)c2sc3ccccc3c2n(Cc2ccccc2)c1=O`: the survival was 77%.

Turning to `CCOc1cccc2sc(NC(=O)c3ccc(S(=O)(=O)N4CCCCC4)cc3)nc12`, the survival is 75%.

Consider `CCc1ccccc1NC(=O)c1ccc(Cn2nc(N3CCN(c4ccccc4)CC3)ccc2=O)o1`, for which the survival is 70%.

On to `CCc1ccc(-c2cc(C)no2)cc1S(=O)(=O)Nc1ccc(Cl)cc1`, for which the survival is 74%.

As for `CCCc1nn2c(=O)cc(COC(=O)c3cccc(NC(=O)c4ccc(OCC)cc4)c3)nc2s1`, the survival was -2% (active).

Consider `CN(C)CCNC(=O)Cc1ccc(NC(=O)N2CCCCc3ccccc32)cc1`, for which the survival was 75%.

Take `COc1ccccc1N1CCN(C(c2ccccc2)c2nnc(-c3ccccc3Cl)o2)CC1` (stereo not given): the survival is 0% (active).

Turning to `O=S(=O)(c1ccccc1)c1nc(-c2cccs2)oc1N1CCCCC1`, the survival was 123%.

On to `O=S(=O)(NCc1ccc(F)cc1)c1ccc2[nH]c3c(c2c1)CCCCC3`, for which the survival was 55%.

Regarding `COc1ccc(C(C(=O)NCc2ccccc2)N(Cc2ccco2)C(=O)c2cnccn2)cc1` (stereo not given), the survival is 101%.

As for `CCN(C(=O)Cn1c(C(=O)OC)cc2oc3ccccc3c21)c1cccc(C)c1`, the survival was 24% (active).

In the case of `COc1cccc(/C=C(\C#N)c2nc3ccc(C)cc3[nH]2)c1`, the survival was 53%.

In the case of `CCC(C)Sc1oc(-c2ccco2)nc1S(=O)(=O)c1ccc(Cl)cc1` (stereo not given), the survival was 25%.

As for `COc1cccc(C2C=C(c3ccc(C)cc3)Nc3c(C(=O)Nc4ccc(F)cc4)cnn32)c1OC` (stereo not given), the survival is -3% (active).

With `COC(=O)c1ccccc1NC(=O)c1c(C)oc2ncn(C)c(=O)c12`, the survival is 95%.

As for `Cc1cc(C)cc(NC(=O)c2cccc3c2C(=O)N(C2CCCCC2)C3)c1`, the survival is 42%.

For the compound `CC1CCCCN1CC(=O)N1CCCc2c1c(=O)oc1ccc(OCc3ccccc3)cc21` (stereo not given), the survival was 43%.

`Cc1oc(-c2ccccc2)nc1CNC(=O)NC1CCCCC1`: the survival was 72%.

For `COc1ccccc1CNC(=O)CSc1ncc2c(n1)-c1ccc(Cl)cc1N(Cc1ccccc1)S2(=O)=O`, the survival is 0% (active).

In the case of `c1ccc(C(c2cccs2)c2c[nH]c3ccccc23)cc1` (stereo not given), the survival is 17%.

Take `O=C(O)CCC(=O)NC(c1ccccc1)c1ccccc1`: the survival was 108%.

`CCOC(=O)c1c(Oc2ccc(C(=O)OC)cc2)nnc(-c2ccccc2)c1-c1ccccc1`: the survival was 87%.

With `NCCC(=O)N1c2ccccc2Sc2ccc(Cl)cc21`, the survival is 104%.

Consider `Cc1nc2nc(SCC(=O)Nc3ccccc3Cl)nn2c(C)c1Cc1ccccc1`, for which the survival was -3% (active).

For the compound `Cc1ccc(C)n1-c1c(C(=O)NCCC(C)C)sc2ncccc12`, the survival was 79%.

Consider `Cc1ccc(-c2cc(C(=O)Nc3c(C(=O)c4ccc(C)c(F)c4)oc4ccccc34)no2)cc1`, for which the survival is 93%.

In the case of `COc1ccc(-c2oc3ncn4nc(-c5cccc(C)c5)nc4c3c2-c2ccc(OC)cc2)cc1`, the survival is 68%.

Turning to `CCc1ccc(NS(=O)(=O)c2ccc3[nH]cc(C(=O)N(C)Cc4ccco4)c(=O)c3c2)cc1`, the survival is 85%.

In the case of `CCOc1ccc(-c2csc(/C(C#N)=C/c3ccc(Br)cc3)n2)cc1`, the survival was 71%.

Regarding `COCCNC(=O)CCCn1c(SCC(=O)Nc2cccc(C)c2)nc2c(sc3ccccc32)c1=O`, the survival was 86%.

Regarding `O=C1NC(NS(=O)(=O)c2ccccc2)(C(F)(F)F)C(=O)N1c1ccc(F)cc1` (stereo not given), the survival is 76%.

Take `CCC(=O)OCCCNc1nc(-c2ccc(Cl)cc2)nc2ccccc12`: the survival is -2% (active).

`CCN(C(=O)CSc1nc2ccccc2n1CC(=O)Nc1cccc(C#N)c1)c1ccccc1`: the survival was 124%.

As to `O=C(Nc1ccc(N2C(=O)C=CC2=O)cc1Cl)c1ccco1`, the survival was 105%.

`CCCC(=O)N(c1ccc2oc3c(c2c1)CCCC3)S(=O)(=O)c1ccc(CC)cc1`: the survival was 67%.

Consider `COC(=O)c1ccc(NC(=O)CCn2cccn2)cc1`, for which the survival is 88%.

As for `O=C(Nc1ccc(C(=O)N2CCN(c3cccc(Cl)c3)CC2)cc1)c1nsc2ccccc12`, the survival was 63%.

Regarding `COc1ccc(-c2nc(S(=O)(=O)c3ccccc3)c(N3CCC(C)CC3)o2)cc1`, the survival is 89%.

For `CCC(O)c1nc2ccccc2n1Cc1cc(C)ccc1C` (stereo not given), the survival was 99%.

For `CCN(CCCNC(=O)c1nn(-c2ccc(C)cc2)c(=O)c2c1c1ccccc1n2C)c1ccccc1`, the survival is 82%.

On to `Cc1ccc(-c2nnn(CC(=O)N(Cc3ccccc3)C(C(=O)NC3CCCC3)c3ccco3)n2)cc1` (stereo not given), for which the survival is 99%.

As for `CCCn1c(SCC(=O)N2CCCC2)nnc1C(C)C`, the survival is 105%.

`COc1ccc(OC)c(C2c3c(-c4ccc(Br)cc4)n[nH]c3C(=O)N2c2ccc(Cl)cc2)c1` (stereo not given): the survival was 77%.

As to `Cc1ccc(C(C)C)c(OCCCn2c(=O)oc3ccccc32)c1`, the survival is -2% (active).

As for `O=C(Nn1c(Cc2ccccc2)nc2ccccc2c1=O)c1ccco1`, the survival was 107%.

For the compound `Cc1nc2ccccc2c(=O)n1CC(C)C`, the survival was 106%.

With `Cc1c(-c2nsc(NC(=O)c3ccccc3)n2)nnn1-c1ccc(C(F)(F)F)c(Cl)c1`, the survival is 80%.

Take `CCOC(=O)/C(C#N)=N\Nc1ccccc1OC`: the survival is 105%.

Consider `Cc1cc(C)cc(N2C(=O)N(CC(=O)c3ccc(Br)cc3)c3ccccc3S2(=O)=O)c1`, for which the survival is 84%.

On to `COc1nnc(-c2ccc(N3CCCCC3)c(NC(=O)c3ccccc3)c2)c2ccccc12`, for which the survival is -6% (active).

As to `NS(=O)(=O)c1ccc(CCNC(=O)c2ccc3nc(Cc4ccccc4)oc3c2)cc1`, the survival is 81%.

Regarding `CC1CCN(C(=O)c2c(NC(=O)c3ccccc3Cl)sc3c2CCC(C(C)(C)C)C3)CC1` (stereo not given), the survival was 2% (active).

`Cn1cc(CN(C(=O)Nc2ccc(Cl)c(Cl)c2)C2CCCCC2)c2ccccc21`: the survival was 60%.

For the compound `CCOC(=O)c1ccc(NC(=O)CN2C(=O)c3cccnc3Sc3ccccc32)cc1`, the survival was 66%.

As for `C=CCNC(=O)Nc1c[nH]c2ccccc2c1=O`, the survival is 111%.

As to `Cc1cc(-c2ccc(C)c(S(=O)(=O)Nc3ccccn3)c2)on1`, the survival was 73%.

Regarding `COc1ccc(C2=C(Nc3ccc(C)cc3C)c3ccccc3C2=O)cc1`, the survival is 76%.

As for `Cc1ccc(C)c(NC(=O)CN2C(=O)C(C)(C)c3ccccc32)c1`, the survival was 76%.

For the compound `CCOc1ccc(NC(=O)/C=C\C(=O)N(c2ccc(C(C)C)cc2)C(C(=O)NCc2ccco2)c2ccc(F)cc2)cc1` (stereo not given), the survival was 51%.

On to `COc1ccc(-c2nc(CS(=O)CC(=O)NCc3ccccc3OC)c(C)o2)cc1` (stereo not given), for which the survival is 123%.

Consider `O=C(CN1C(=O)COc2ccc(S(=O)(=O)N3CCOCC3)cc21)NCc1ccc(Cl)cc1`, for which the survival is 78%.

With `O=C(NCc1ccc(F)cc1)c1ccc2oc(=O)n(Cc3ccccc3)c2c1`, the survival is -4% (active).

For `CCOC(=O)N1CCc2c(sc(NCc3cccc(F)c3)c2C(=O)Nc2ccc(OC)cc2OC)C1`, the survival is 68%.

For `Cc1oc(-c2cccc(Cl)c2)nc1CS(=O)(=O)CC(=O)NCc1ccccc1Cl`, the survival is 75%.

Turning to `Cc1ccc(C2c3[nH]c4ccccc4c3CCN2C(=O)c2ccc(N(C)C)cc2)cc1` (stereo not given), the survival is 68%.

On to `Cc1ccc(NC(=O)Cn2c(=O)ccc3cc(S(=O)(=O)N4CCCC4)ccc32)cc1N(C)C`, for which the survival was 0% (active).
